Assay outcomes: PubChem BioAssay, National Center for Advancing Translational Sciences (NCATS)
An excerpt weighted towards active compounds, which were near 9.5% of everything screened.
Pf growth 96h: inhibits malaria parasite growth, 96 h | AID 504834 | Potency, µM (doses to about 28.7 µM), for the others: at the highest dose activity change, negative = inhibition, actives largely listed as inhibitors | P. falciparum luciferase reporter growth, 96 h | hit rate 6.9% among 320,000; active = well fitted inhibition curve with a large enough effect; inconclusive = small, poorly fitted or top-dose-only effect, or another doubt; inactive = no such curve, though single readings can be large or run the other way; note: % is set by controls: 0 for no effect and ±100 for the full control effect
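Delayed-death screen, second-generation endpoint: infected erythrocytes, 2% hematocrit, 0.05% parasitemia final; 96 hours at 37 C, 5% CO2; luciferase detection reagent; luminescence decrease equals reduced growth.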
RE007 growth inh: less growth of the S. pombe RE007 Vpr strain | S. pombe RE007 Vpr strain, BacTiter-Glo ATP luminescence, 24 h | Potency, µM (doses to about 92.2 µM), for the others: at the top dose activity change, negative = less growth, most hits filed as inhibitors | hit rate 0.21% among 360,000; active = well fitted falling curve with a large enough effect; inconclusive = small, poorly fitted or top-dose-only effect; inactive = no such curve, though single readings can be large or run the other way; note: % is set by controls: 0 for no effect and ±100 for the full control effect; nearly all actives have a fitted effect of over 50% in size
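Fission yeast strain RE007, carrying one chromosomally integrated HIV-1 vpr copy, was seeded at OD 0.01 in PMG+AL medium with 23 nL pinned compound. After 24 h at 30 °C and 99% humidity, viability was read by BacTiter-Glo luminescence.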
Pf growth 48h: P. falciparum growth inhibition at 48 hours (one generation); Potency, µM (titrated, usually from 28.7 µM), inactives show top-dose activity change, negative = inhibition, actives largely listed as inhibitors; P. falciparum luciferase growth in erythrocytes, 48 h; hit rate 5.9% among 310,000; active = well fitted inhibition curve with a large enough effect; inconclusive = small, poorly fitted or top-dose-only effect, or another doubt; inactive = no such curve, though single readings can be large or run the other way; note: % is set by controls: 0 for no effect and ±100 for the full control effect
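Read-out is firefly luciferase luminescence from an integrated reporter in P. falciparum, so falling signal marks reduced parasite growth. Infected erythrocytes were at 2% hematocrit and 0.1% parasitemia (final) in Albumax-supplemented RPMI 1640.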
SARS PLP yeast: inhibitors of SARS-CoV papain-like protease in yeast. AID 485353. S. cerevisiae expressing SARS-CoV PLpro, growth rescue. Potency, µM (titrated, usually from 32.9 µM), for inactives: at the highest dose activity, positive = growth rescue, actives largely listed as activators. hit rate 0.19% among 330,000; note: 0% is about no effect; nearly all actives have a fitted effect of over 55% in size
NS1 inh: influenza NS1 inhibition. hit rate 0.4% among 270,000. Potency, µM (series often up to 46.1 µM), without a hit: at the highest dose activity, positive = more growth; note: actives are rising curves; nearly all actives have a fitted effect of over 50% in size
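Compounds were scored for reversing the slow growth caused by influenza A NS1 in S. cerevisiae, measured by optical density at 600 nm. Assay medium contained 2% galactose at pH 6.0; NS1-free yeast of the same strain were the positive control.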
Numbers without * were called inactive; ? = inconclusive; . = no result shown; [ ] = another dose, or the depositor's remark. Unless noted, calls come from the whole dose curve. Potency is the fitted concentration of half-maximal effect.

SMILES | Pf growth 96h | RE007 growth inh | Pf growth 48h | SARS PLP yeast | NS1 inh
CC(=O)Nc1ccc(NC(=O)C(C)OC(=O)CC23CC4CC(CC(Br)(C4)C2)C3)cc1 (configuration not stated) | . | 11% | . | 4% | .
CCOc1ccccc1OCCCC(=O)Nc1sccc1C(N)=O | ? | 2% | 12µM* | -1% | 0%
Cc1ccc(C2C(C(=O)c3cccs3)=C(O)C(=O)N2c2nnc(C)s2)cc1 (configuration not stated) | ? | 18% | 8% | 2% | .
Cc1ccc(S(=O)(=O)N2CCOC2C(Cl)(Cl)Cl)cc1 (configuration not stated) | 14% | -5% | 8.3µM* | -2% | -11%
Oc1ccc(C[C@H]2CNCCN2CC2CCCCC2)cc1 | ? | 3% | ? | 1% | .
O=C(Cc1cc(=O)[nH][nH]1)N/N=C/c1cccc(Cl)c1Cl | ? | -10% | ? | 9% | 10µM*
C[C@H]1O[C@H](C2CCCC2)CC2=C1C(=O)OC(C)(C)O2 | . | -12% | . | . | .
Cc1ccc(NC(=O)CNC2CCCCC2)cc1Cl | 0.74µM* | 3% | ? | 2% | -3%
CCCn1c(N)c(C(=O)CN(C)CC(=O)Nc2cc(C)ccc2C)c(=O)[nH]c1=O | 15% | 1% | 5% | 2% | .
C=CCOc1cccc(C2/C(=C(/O)c3ccccc3)C(=O)C(=O)N2CCCN2CCOCC2)c1 (configuration not stated) | . | . | . | . | 1%
CC1=NN(C(=S)Nc2ccccc2)C(c2ccccc2)C1 (configuration not stated) | 2.6µM* | -21% | 9.3µM* | 27% | -5%
COc1ccc(C(=O)c2c3ccc(C(F)(F)F)cc3[n+]([O-])n2CCCN)cc1 | ? | 20% | 12µM* | 4% | .
O=C1c2ccccc2C(Nc2ccc(S(=O)(=O)N3CCOCC3)cc2)N1c1ccccn1 (configuration not stated) | 7.4µM* | -8% | . | -5% | -3%
O=C1NCN(c2ccccc2)C12CCNCC2 | ? | 0% | 2.6µM* | -2% | 6%
CNc1c2cccc(C)c2nc2c(C(=O)NCCN(C)C)cccc12 | . | -9% | . | . | .
COC(=O)c1cccc(NC(=S)NCCC2=CCCCC2)c1 | 12µM* | -1% | 20% | 0% | -2%
O=[N+]([O-])/C=C/c1cn(Cc2ccc(Cl)cc2)c2ccccc12 | ? | 4% | 3.7µM* | -17% | -3%
COC(=O)c1ccc(NC(=S)NCCC2=CCCCC2)cc1 | ? | 3% | 34% | 4% | 22%
Cc1ccc(C)c(OCC(O)CN2CCCCC2C)c1 (configuration not stated) | 10µM* | -1% | ? | 0% | 1%
CCCS(=O)(=O)c1nc(S(=O)(=O)c2ccc(C)cc2)c(N2CCCCC2)s1 | . | -6% | . | . | .
O=C(C1CCC(CNS(=O)(=O)c2cccs2)CC1)N1CCCCC1 (configuration not stated) | -5% | -7% | . | -7% | -3%
CCS(=O)(=O)c1nc(S(=O)(=O)c2ccc(Cl)cc2)c(N2CCc3ccccc3C2)s1 | 2.9µM* | -9% | 9.3µM* | -8% | 27%
CN=C(N)/N=C(\N)Nc1cc2ccccc2c2ccccc12 | . | . | . | . | 3%
COc1ccc(-c2csc(N(CCc3ccccc3)C(=O)COc3ccccc3)n2)cc1 | -144% | 11% | ? | 3% | 2%
CC(=O)C1=C(C)NC(SCc2cccc3ccccc23)=C(C#N)C1c1ccco1 (configuration not stated) | 2.9µM* | 1% | 10µM* | -12% | 7%
SMILES | Pf growth 96h | RE007 growth inh | Pf growth 48h | SARS PLP yeast | NS1 inh
CC(C)(CNCc1ccccc1)NS(=O)(=O)c1ccc(Cl)cc1 | . | -2% | . | -2% | .
CCn1c(=NC(=O)CS(=O)(=O)c2ccc(C)cc2)sc2cccc(OC)c21 | ? | 1% | ? | -4% | .
O=c1c(-c2ccc(O)cc2O)coc2cc(O)cc(O)c12 | 1.2µM* | 9% | 87% | 0% | 1%
COc1cccc(NC(=O)C2CCN(S(=O)(=O)c3ccc4c(c3)C(C)(C)C(=O)N4C)CC2)c1 | ? | -18% | -31% | -3% | -3%
Cc1ccc(N(C(=O)c2ccc(S(=O)(=O)N3CCOCC3)cc2)C2C=CS(=O)(=O)C2)cc1 (configuration not stated) | 8.3µM* | 4% | -11% | 2% | -12%
COc1ccc(C2/C(=C(/O)c3ccc(Br)cc3)C(=O)C(=O)N2C)cc1 (configuration not stated) | 0.93µM* | 6% | 0% | 1% | 3%
CCCCC(=O)OCc1c(-c2ccccc2)ncc2ccccc12 | ? | 7% | -6% | -1% | .
CCCCn1c(N)c(N(CCOC)C(=O)COC(=O)/C=C/c2ccc(Br)cc2)c(=O)[nH]c1=O | 4% | -13% | 2% | ? | 9%
O=C1NCCCC1C(=O)N/N=C/c1cccc(Cl)c1 (configuration not stated) | 16% | -7% | ? | -1% | -2%
COCCNCC(=O)Nc1ccc(C)c(S(=O)(=O)N2CCCCC2)c1 | -3% | -1% | -2% | 3% | .
CCCCCCCCCC[N+](C)(C)CC/C=C1/c2ccccc2Sc2ccc(Cl)cc21 | 3.7µM* | . | . | -2% | -4%
CC(=O)c1ccc(NC(=O)CCS(=O)(=O)c2ccc3c(c2)n(C)c(=O)c(=O)n3C)cc1 | 9.3µM* | 3% | 40% | 8% | ?
Cc1sc2nc(CN3CCC(C)CC3)nc(Cl)c2c1C | 16% | . | 9% | 4% | 6%
O=C1NCC(Nc2ccccc2Cl)C(=O)N1 (configuration not stated) | . | -8% | . | . | .
COc1ccc(CCNC(=O)c2cc(C3CC3)nc3c2cnn3C(C)C)cc1OC | 2.3µM* | -9% | ? | -3% | .
Cn1c(=O)oc2cc(NC(=O)CCl)ccc21 | 6.6µM* | 13% | 5.2µM* | 17% | -45%
NC(N)=NC(=O)c1nc(Cl)c(N)nc1N | ? | 4%[18.4 µM] | 3.8µM* | -3% | 1%
Cc1cc(C)c(N(CC(=O)NC(C)(C)C)C(=O)CNC(=O)c2cccs2)c(C)c1 | 7% | -3% | ? | -1% | -2%
O=C(C1CCC1)N1CCN(c2ccc(Cl)cc2)CC1 | 7.4µM* | -10% | 4% | -8% | -17%
COC(=O)[C@@H]1C[C@H]2CC[C@H](O)C[C@H]2N1Cc1ccc(-c2ccccc2)cc1 | -4% | -2% | 15% | 3% | 2%
Cc1ccc(S(=O)(=O)CCC(=O)Nc2ccc(F)cc2)cc1 | 8%[5.75 µM] | 1% | ? | 15% | -3%
CC1CCN(S(=O)(=O)c2ccc(N/N=C(/C#N)C(N)=O)cc2)CC1 | ? | -14% | -4% | -1% | 2%
Cc1ccc(NS(=O)(=O)c2ccc3c(c2)NC(=O)CCS3)c(C)c1 | 10µM* | -12% | 2.6µM* | 17% | -3%
CN(C)S(=O)(=O)c1ccc(C(=O)Nc2cc(S(=O)(=O)Nc3ccccc3Cl)ccc2N2CCCCC2)cc1 | 1.3µM* | 4% | 2.3µM* | -14% | ?
